Source: PubChem
Keap1-Nrf2 PPI – Keap1-Nrf2 protein-protein interaction inhibitors, primary screen, biochemical, fluorescence polarization, single point; Kelch-like ECH-associated protein 1 (Homo sapiens), Q14145; Keap1 Kelch-Nrf2 peptide fluorescence polarization, 1536-well; inhibition, % at 9.4 µM; 0.15% of 340,000 active; AID 504523, 2011; in the data active means inhibition above about 12%; inconclusive means no clear call, values can overlap the other calls; inactive means below about 7.3%;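 further: human Keap1 Kelch domain with fluorescein labeled Nrf2 9mer peptide probe; higher means more block of Keap1 binding to Nrf2 peptide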
Cardiac RTF inh – cardiac RTF calcium sensitivity inhibitors, primary screen, biochemical, IANBD-TnC fluorescence, EC70 calcium | Troponin I, cardiac muscle (Homo sapiens) + Troponin T, cardiac muscle (Homo sapiens) + … | IANBD-labeled cardiac RTF, Ca2+ fluorescence | inhibition, % at 7.15 µM | 0.12% of 340,000 active;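 active means inhibition above the mean inhibition of all tested compounds plus 3 SD, cut at about 17% in these data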;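 further: assay run at fixed EC70 calcium of 1.6 mM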
LANA-H2B inh – blockers of LANA interaction with H2A/H2B – biochemical, FP readout, HTS, primary screen. Protein LANA1 (Human herpesvirus 8 type P (isolate GK18)), Q9QR71. cell-free LANA-H2A/H2B peptide, fluorescence polarization. 0.6% of 320,000 active. inhibition, % (no concentration beside the values); in the data active means inhibition mostly above about 10%, no sharp cut-off; inactive means mostly below about 6.7%
Target sequence (Q9QR71 whole entry, looked up): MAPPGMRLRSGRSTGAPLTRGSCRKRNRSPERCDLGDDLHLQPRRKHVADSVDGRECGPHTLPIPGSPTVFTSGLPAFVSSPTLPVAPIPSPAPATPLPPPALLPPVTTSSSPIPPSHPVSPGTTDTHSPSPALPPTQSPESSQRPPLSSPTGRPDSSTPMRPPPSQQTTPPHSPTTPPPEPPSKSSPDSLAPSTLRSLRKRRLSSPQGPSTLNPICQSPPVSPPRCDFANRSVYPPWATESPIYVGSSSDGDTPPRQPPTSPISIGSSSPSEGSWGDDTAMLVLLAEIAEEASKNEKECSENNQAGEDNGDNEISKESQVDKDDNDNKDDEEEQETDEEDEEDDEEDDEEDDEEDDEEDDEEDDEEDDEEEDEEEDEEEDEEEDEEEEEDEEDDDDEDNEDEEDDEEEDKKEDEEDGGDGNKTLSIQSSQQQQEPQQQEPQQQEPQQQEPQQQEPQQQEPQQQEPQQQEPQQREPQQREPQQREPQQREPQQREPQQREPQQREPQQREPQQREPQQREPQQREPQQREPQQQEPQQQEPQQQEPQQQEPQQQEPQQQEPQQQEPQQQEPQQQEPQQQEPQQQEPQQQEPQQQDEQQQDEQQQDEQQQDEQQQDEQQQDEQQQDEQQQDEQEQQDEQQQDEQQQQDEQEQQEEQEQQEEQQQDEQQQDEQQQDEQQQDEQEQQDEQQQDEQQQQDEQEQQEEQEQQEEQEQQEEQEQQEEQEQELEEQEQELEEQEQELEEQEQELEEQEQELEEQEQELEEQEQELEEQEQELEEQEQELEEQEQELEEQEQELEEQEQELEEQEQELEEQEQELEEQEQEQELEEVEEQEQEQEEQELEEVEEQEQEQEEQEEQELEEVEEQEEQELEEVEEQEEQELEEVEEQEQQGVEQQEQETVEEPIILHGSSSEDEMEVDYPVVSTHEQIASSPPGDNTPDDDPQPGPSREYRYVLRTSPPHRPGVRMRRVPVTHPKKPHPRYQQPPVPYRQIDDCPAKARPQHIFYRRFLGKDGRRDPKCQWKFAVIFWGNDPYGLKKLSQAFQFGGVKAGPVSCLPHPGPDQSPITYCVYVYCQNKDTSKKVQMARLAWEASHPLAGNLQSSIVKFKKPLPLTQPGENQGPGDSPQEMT
cardiac RTF act – cardiac RTF calcium sensitivity activators, primary screen, biochemical, IANBD-TnC fluorescence, EC20 calcium. Troponin I, cardiac muscle (Homo sapiens) + Troponin T, cardiac muscle (Homo sapiens) + …. IANBD-labeled TnC RTF fluorescence at EC20 calcium; 0% EC20 calcium, 100% full calcium. activation, % at 7.2 µM. 0.24% of 340,000 active. AID 493008, 2010;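 active means activation above the mean over all tested compounds plus 3 SD, cut at about 30% in these data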;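 further: rise in fluorescence read as greater calcium sensitivity of cardiac thin filaments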
C-LANA FP – inhibitors of KSHV C-LANA binding to DNA, primary screen, biochemical, fluorescence polarization, FAM-LBS DNA, MBP-C-LANA, single point; AID 504423, 2011; inhibition, % at 9 µM; 0.078% of 340,000 active; Kaposi's sarcoma herpesvirus LANA C-terminal domain (residues 932-1162) DNA binding;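 active means highest replicate inhibition at or above 60% at 9 µM, even if other replicates fall short; inactive means all replicates below 60% inhibition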
Of the large screens only hits and unclear results are named; the others gave an inactive call. Sampled rows, rich in hits. Any-hit rate of the full collection: about 0.98%.

COc1c(O)cc2c(c1O)[C@@H]1O[C@H](CO)[C@@H](O)[C@H](O)C1OC2=O (stereo not given in full)	none
C[C@@H]1C[C@H]2[C@@H]3CCC4=CC(=O)C=C[C@]4(C)[C@@]3(F)[C@@H](O)C[C@]2(C)[C@@]1(O)C(=O)CO	none
Cc1ccccc1C(=O)Nc1sc2c(c1C(=O)O)CCC2	LANA-H2B inh 17
CC1=C([N+](=O)[O-])C(c2ccccc2C(F)(F)F)NC(=O)N1C (stereo not given)	LANA-H2B inh 30
CC[C@@](C)(NS(=O)(=O)OCC(Cl)(Cl)Cl)c1ccccc1	none
COc1ccccc1CN(Cc1nc2ccccc2c(=O)[nH]1)C(=O)Nc1ccccc1	none
O=S(=O)(Nc1ccc(Cl)cc1)c1ccc(N2CCOCC2)c(NC(=S)NC2CC2)c1	none
O=C1CCC/C(=N/NC(=O)c2sc3ccccc3c2Cl)C1	cardiac RTF act 36
CCOC(=O)C[C@H]1c2ccc(C(F)(F)F)cc2S(=O)(=O)N1C(C)C	none
O=C(CN1CCN(Cc2ccccc2Cl)CC1)N/N=C/C=C/c1ccco1	none (no result: Keap1-Nrf2 PPI, Cardiac RTF inh, cardiac RTF act, C-LANA FP)
CCN1/C(=C/c2ccc3cc(C)cc(C)c3[n+]2CC)Sc2cc(C)ccc21	cardiac RTF act 66 (no result: LANA-H2B inh)
Cc1ccc(Nc2c(-c3ccco3)nc3nc(C)cc(C)n23)cc1	LANA-H2B inh 21.2
O=C(CSCc1ccc(F)cc1)NCc1cccs1	none (no result: LANA-H2B inh)
CC(=O)N1c2ccc(S(=O)(=O)NCCC(=O)NCCc3ccc(C)cc3)cc2CC1C (stereo not given)	none
CN(CCO)c1cnccn1	LANA-H2B inh 14
COc1ccc(-c2cc(C(=O)N3CC4(C)CC3CC(C)(C)C4)no2)cc1OC (stereo not given)	LANA-H2B inh 55
O=[N+]([O-])c1cccc(/C=N/Nc2nccnc2Cl)c1	LANA-H2B inh 54
C[n+]1c(-c2ccc(C=NNC(=O)c3ccc(C(=O)NN=Cc4ccc(-c5cn6ccccc6[n+]5C)cc4)cc3)cc2)cn2ccccc21	none (no result: LANA-H2B inh)
O=C(Oc1ccccc1/C=C\C(=O)c1cc2ccccc2o1)c1cccc(F)c1	LANA-H2B inh 17
Cc1cccc(S(=O)C(c2ccccc2)c2ccccc2)c1 (stereo not given)	none (no result: LANA-H2B inh)
CC12CCC(=O)N1C(C(=O)NNC(=O)c1ccc(Cl)cc1)CS2 (stereo not given)	LANA-H2B inh 32
COc1cccc(OCCOc2c(OC)cccc2OC)c1	LANA-H2B inh 14
CC(=O)NCC1(O)CCCC(C)C1 (stereo not given)	LANA-H2B inh 19
COc1cc(N2CCCC2)c(OC)cc1/C=C1/NC(=S)NC1=O	cardiac RTF act 78.9
COc1ccc(C(=O)NC(CCSC)C(=O)N2CCCCCC2)cc1 (stereo not given)	LANA-H2B inh 31
Cc1cccnc1CCNCc1c(C(=O)N2C[C@@H](C)O[C@@H](C)C2)nc2ccc(Cl)cn12	none
COc1ccccc1N1CCN(C2CC(=O)N(c3cccc(Cl)c3)C2=O)CC1 (stereo not given)	LANA-H2B inh 21
N/C(=N\OC(=O)c1cccc2ccccc12)c1ccccn1	LANA-H2B inh 41
CCOc1ccccc1OCCNC1CCCC1	LANA-H2B inh 145
O=C(NCc1ccccn1)c1cccc(NS(=O)(=O)c2cccc(Cl)c2)c1	none
CN(C(=O)c1ccccc1C(=O)OCC(=O)c1ccc(F)cc1)c1ccccc1	none
Cc1nc(Cl)sc1C(=O)Nc1cccc(Cl)c1	none
COC(=O)c1ccc(NC(=O)c2ccc[n+]([O-])c2)cc1	none
O=C(Cn1cc(C(F)(F)F)ccc1=O)Nc1cc(S(=O)(=O)N2CCOCC2)ccc1Cl	none
Cc1cc(C)n(C(=O)CSc2nnc(SCC(=O)n3nc(C)cc3C)s2)n1	none
COc1ccc2ccccc2c1CNC(=O)CC1C(=O)NCCN1CC(C)(C)C (stereo not given)	none
CCN(C[C@H]1N[C@@](Cc2ccccc2)(C(=O)OC)[C@H]2C(=O)N(Cc3ccccc3)C(=O)[C@@H]12)S(=O)(=O)c1ccc(OC)cc1	none
COc1ccc(C(=O)NCCS(=O)(=O)NCc2ccccc2)cc1	none
O=C1c2ccccc2C(=O)N1CN(C(=O)c1ccccc1[N+](=O)[O-])c1ccc(F)cc1	none
COc1ccc(/C=C(/NC(=O)c2ccc(C)cc2)C(=O)N2CCCC2)cc1OC	none
CC1=C(C)CS(=O)N(S(=O)(=O)c2ccccc2)C1 (stereo not given)	LANA-H2B inh 14
N#Cc1c(-c2ccc(Cl)cc2)n(O)c2ccccc12	none (no result: LANA-H2B inh)
COc1ccc(N=Nc2[nH]c3ccc(C)cc3c2O)cc1	none
CSC(=NS(=O)(=O)c1ccc(N)cc1)NS(=O)(=O)c1cccs1	C-LANA FP 68 (no result: LANA-H2B inh)
O=C(C1CCN(S(=O)(=O)c2cccc3cccnc23)CC1)N1CCN(c2ccccc2)CC1	none
CCOc1ccc(NC(=S)NCCCN2CCN(C3CCCCC3)CC2)cc1	LANA-H2B inh active
COc1ccc(N2CC(C(=O)N[C@@H](C)C(=O)NCCc3ccccc3)CC2=O)cc1 (stereo not given in full)	none
O=C1NCN(c2ccccc2)C12CCN(c1nnnn1-c1ccccc1)CC2	none
COCCNC(=O)c1cc(-c2ccccc2C)nn1CC1CC(c2cccnc2)=NO1 (stereo not given)	none
CC(=O)OC/C=C(\C)CCC=C(C)C	none
O=C(COc1ccc2c(-c3ccccc3)cc(=O)oc2c1)NCCN1CCOCC1	none
COc1ccc(OC)c(NC(=O)CC2(CC(=O)O)CCCC2)c1	LANA-H2B inh 19
COc1cc(C(C)=O)ccc1O	none
CCc1nnc(NC(=O)CSc2nnc(C3CC3)n2C)s1	none
Cc1noc(C)c1-c1nc(CSc2ccccc2)no1	C-LANA FP 91
O=C(CN1C(=O)C2CC=CCC2C1=O)Nc1ccc(S(=O)(=O)N2CCOCC2)cc1 (stereo not given)	none
O=C(CCNC(=O)c1ccc(Cl)cc1)Nc1cccc(S(=O)(=O)N2CCCCCC2)c1	none
CCOc1ccc(S(=O)(=O)N2CCOCC2)cc1NC(=O)CN1C(=O)NC2(CCCCC2)C1=O	LANA-H2B inh 24
COC(=O)CN(Cc1ccccc1)S(=O)(=O)c1ccc(OC)c(OC)c1	none
O=C(CSc1nnc(CNC(=O)c2cccs2)o1)NCCc1ccccc1	LANA-H2B inh 36
O=C(NC1CCCCC1)c1cccc2c1C(=O)c1ccc(N3CCC(Cc4ccccc4)CC3)cc1S2(=O)=O	cardiac RTF act 89.7
Cn1c(=O)c2ccccc2n(CC(=O)NCCC2=CCCCC2)c1=O	none
COc1ccc(C(C)=O)cc1CN1C(=O)NC(c2ccccc2)(c2ccccc2)C1=O	none
